# Results taken from PubChem BioAssay (Tox21).
# Unmarked numbers belong to inactive results. Unless noted, the call rests on the fitted dose curve; in most records, active means well fitted inhibition curve with a large enough effect in the repeat runs (not every such curve was filed as active); inconclusive means weak or mixed curves; inactive means flat fitted curve, though single readings scatter. Records with an inconclusive call do not appear.
# System: not listed separately
# Assay: qHTS assay to identify small molecule agonists of the TGF-beta/Smad signaling pathway (AID 1346859; active means well fitted activation curve with a large enough effect in the signal ratio in the repeat runs, not every such curve was filed as active; the % refers to the signal ratio)
# Details: SBE-bla HEK293T, TGF-beta/Smad beta-lactamase reporter, 5 h; series mostly up to 76.8 µM; activation: at the top concentration
# How it was run: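 Each well held 4,000 SBE-bla HEK 293T cells incubated overnight before compound addition; 5 hr later the cleavable FRET substrate went on for 2 hr at room temperature, and fluorescence was read at two emissions.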
# On the % scale 0 is the no-effect control and ±100 the full control effect.
row,SMILES,activation
1,CC(C1CC1)C(O)(Cn1cncn1)c1ccc(Cl)cc1 (configuration not stated),-4.12%
2,CN(N=O)C(N)=O,1.48%
3,ClCC(Cl)Cl,-0.222%
4,O=C(O)c1cccc(Cl)c1,0.964%
5,CS(=O)(=O)c1cc(C(F)(F)F)ccc1C(=O)c1cnoc1C1CC1,-1.58%
6,CC1CN1P(=O)(N1CC1C)N1CC1C (configuration not stated),0.309%
7,CCSC(=O)N(CC)C1CCCCC1,-0.653%
8,CCOP(=O)(OCC)OP(=O)(OCC)OCC,0.149%
9,CNC(=O)Oc1ccccc1C1OCCO1,-0.0741%
10,N#CCCC#N,2.51%
11,COC(=O)c1ccccc1S(=O)(=O)NC(=O)N(C)c1nc(C)nc(OC)n1,1.1%
12,Cc1ncc(CNC(=O)N(CCCl)N=O)c(N)n1,-0.282% [at 35.3 µM]
13,Clc1ccccc1N1CCNCC1,3.04% [at 35.3 µM]
14,C[N+](C)=CCl,-0.348%
15,O=c1oc2ccccc2c(O)c1C1CCCc2ccccc21 (configuration not stated),-3.33%
16,O=C(Oc1ccc(Br)cc1)N1CCN2CCC1CC2,0.1%
17,COc1cc(OC)nc(NC(=O)NS(=O)(=O)c2ncccc2C(=O)N(C)C)n1,0.343%
18,Cc1cc(C)c(C(=O)P(=O)(C(=O)c2c(C)cc(C)cc2C)c2ccccc2)c(C)c1,-2.12%
19,C[C@]12CC[C@H]3[C@@H](CC=C4C[C@@H](O)CC[C@@]43C)[C@@H]1CC[C@@H]2O,2.11% [at 35.3 µM]
20,O=NN1CCCCC1,-1.85%
21,O=[N+]([O-])c1ccc(CBr)cc1,5.12%
22,C=CC1CC=CCC1 (configuration not stated),-3.99%
23,COc1cc(C[C@@H](C)N)c(OC)cc1C,-0.81%
24,c1ccc(N2CCNCC2)cc1,-2.78% [at 35.3 µM]
25,CNC(=O)Oc1cccc(C(C)C)c1,0.539%
26,CC1=NNC(=O)N(/N=C/c2cccnc2)C1,0.225%

# Target: Thyrotropin-releasing hormone receptor (Homo sapiens) (UniProt P34981)
# Assay: qHTS assay to identify small molecule antagonists of the thyrotropin-releasing hormone receptor (TRHR) signaling pathway (AID 1346877)
# Details: TRHR-HEK293, TRH-induced calcium fluorescence, antagonist mode; series mostly up to 51.3 µM; activity, negative = inhibition: at the top concentration
# How it was run: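 Human TRHR in HEK293 cells; inhibition of the intracellular calcium rise triggered by 1 nM TRH was followed by fluorescence over 3 min. Compounds were run at 15 concentrations, three replicates each.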
# Thyrotropin-releasing hormone receptor (Homo sapiens), sequence (P34981 whole entry, looked up): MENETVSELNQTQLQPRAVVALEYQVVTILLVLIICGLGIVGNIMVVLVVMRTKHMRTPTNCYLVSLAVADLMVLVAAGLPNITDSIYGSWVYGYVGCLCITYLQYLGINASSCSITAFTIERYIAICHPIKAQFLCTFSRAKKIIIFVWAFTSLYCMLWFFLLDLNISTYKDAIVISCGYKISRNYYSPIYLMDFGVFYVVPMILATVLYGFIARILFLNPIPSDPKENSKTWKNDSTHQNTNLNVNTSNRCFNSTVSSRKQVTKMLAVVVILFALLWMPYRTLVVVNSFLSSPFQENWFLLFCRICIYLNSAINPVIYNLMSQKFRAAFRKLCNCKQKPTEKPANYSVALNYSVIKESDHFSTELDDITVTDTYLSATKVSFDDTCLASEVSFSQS
row,SMILES,"activity, negative = inhibition"
1,COc1ncc(F)c2nc(S(=O)(=O)Nc3c(F)cccc3F)nn12,4.22% [at 23.6 µM]
2,CC(C1CC1)C(O)(Cn1cncn1)c1ccc(Cl)cc1 (configuration not stated),1.19%
3,CCCCOP(=O)(O)OCCCC,-2.64%
4,CN(N=O)C(N)=O,0.921%
5,OCCSCSCCO,-5.54%
6,O=C(O)c1cccc(Cl)c1,0.648%
7,CC1CN1P(=O)(N1CC1C)N1CC1C (configuration not stated),1.78%
8,COC(=O)c1ccccc1S(=O)(=O)NC(=O)Nc1nc(C)cc(C)n1,2.26%
9,CCSC(=O)N(CC)C1CCCCC1,0.286%
10,CC(=O)CC(c1ccc(Cl)cc1)c1c(O)c2ccccc2oc1=O (configuration not stated),-0.245%
11,CCOP(=O)(OCC)OP(=O)(OCC)OCC,2.42%
12,CNC(=O)Oc1ccccc1C1OCCO1,2.12%
13,N#CCCC#N,8.91%
14,COC(=O)c1ccccc1S(=O)(=O)NC(=O)N(C)c1nc(C)nc(OC)n1,3.3%
15,Cc1ncc(CNC(=O)N(CCCl)N=O)c(N)n1,-4.61% [at 23.6 µM]
16,Clc1ccccc1N1CCNCC1,-2.07% [at 23.6 µM]

row,SMILES,"activity, negative = inhibition"
1,O=P(O)(Oc1ccccc1)Oc1ccccc1,1.88%
2,BrCCCCCCBr,-0.0621%
3,C[N+](C)=CCl,0.163%
4,O=c1oc2ccccc2c(O)c1C1CCCc2ccccc21 (configuration not stated),-4.3%
5,O=C(Oc1ccc(Br)cc1)N1CCN2CCC1CC2,-0.352%
6,COc1cc(OC)nc(NC(=O)NS(=O)(=O)c2ncccc2C(=O)N(C)C)n1,2.22%
7,Cc1cc(C)c(C(=O)P(=O)(C(=O)c2c(C)cc(C)cc2C)c2ccccc2)c(C)c1,-0.169%
8,ClC(Cl)Br,1.93%
9,O=NN1CCCCC1,16%
10,O=[N+]([O-])c1ccc(CBr)cc1,2.14%
11,C=CC1CC=CCC1 (configuration not stated),0.651%
12,COc1cc(C[C@@H](C)N)c(OC)cc1C,-0.106%
13,CNC(=O)Oc1cccc(C(C)C)c1,0.183%
14,CC1=NNC(=O)N(/N=C/c2cccnc2)C1,0.293%
15,CCC(=O)c1ccccc1,0.732%
